Data reported in PubChem BioAssay (NCATS).
Records with an inconclusive call do not appear. Where a call stands in place of a potency, no number is given. Activity calls are given as the source filed them. Unless noted, calls follow the shape of the dose curve; as a rule, active = well fitted curve in the direction sought with a large enough effect; inconclusive = small, poorly fitted or top-dose-only effect, or another doubt; inactive = no such curve, though single readings can be large; an effect the other way counts as inactive or inconclusive.

assay: qHTS profiling for inhibitors of Plasmodium falciparum (3D7) proliferation (AID 743322; call rule not given here;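 also: infected erythrocytes exposed to compound for 72 h before lysis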); conditions: P. falciparum 3D7 proliferation; at 28.7 µM (top of the series) unless noted
Method in brief: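 Parasite DNA was quantified by SYBR Green I fluorescence (ex 485, em 535 nm) after overnight lysis in saponin/Triton buffer at room temperature. Cultures at 0.3% parasitemia and 2.5% hematocrit were first exposed to compound for 72 h at 37 C; signals were normalised to artemisinin (0.29 uM) and vehicle wells.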

Row | SMILES | remaining parasite growth % (stronger effect = lower value)
1 | CCN(CC)CCOCCOC(=O)C(CC)(CC)c1ccccc1 | 90.6%
2 | Cc1c(N)nc([C@H](CC(N)=O)NC[C@H](N)C(N)=O)nc1C(=O)N[C@H](C(=O)N[C@H](C)[C@@H](O)[C@H](C)C(=O)N[C@H](C(=O)NCCc1nc(-c2nc(C(=O)NCCCCN=C(N)N)cs2)cs1)[C@@H](C)O)[C@@H](O[C@@H]1O[C@@H](CO)[C@@H](O)[C@H](O)[C@@H]1O[C@H]1O[C@H](CO)[C@@H](O)[C@H](OC(N)=O)[C@@H]1O)c1cnc[nH]1 | 83.7%
3 | C=Cc1c(C)c2cc3nc(cc4[nH]c(cc5nc(cc1[nH]2)C(C)=C5CCC(=O)OC)c(CCC(=O)O)c4C)[C@@]1(C)C3=CC=C(C(=O)OC)[C@H]1C(=O)OC | -0.398% [at 9.63 µM]
4 | CO[C@H]1O[C@@H]2O[C@@]3(C)CC[C@H]4[C@H](C)CC[C@@H]([C@H]1C)[C@@]24OO3 | -0.372% [at 57.5 µM]
5 | C[C@H]1[C@@H](OC(=O)CCC(=O)O)O[C@@H]2OC3(C)CC[C@H]4[C@H](C)CC[C@@H]1[C@@]24OO3 | -0.578%

assay: qHTS profiling for inhibitors of Plasmodium falciparum (DD2) proliferation (AID 743323; call rule not given here); conditions: lower = more inhibition; at 28.7 µM (top of the series) unless noted
Method in brief: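 Parasite DNA quantified by SYBR Green fluorescence (ex 485, em 535 nm) after saponin/Triton lysis and overnight dark incubation. Cultures: 0.3% parasitemia, 2.5% hematocrit, 72 h, 37 C; data scaled between DMSO and 0.29 uM artemisinin.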

Row | SMILES | activity, percent of control
6 | CCN(CC)CCOCCOC(=O)C(CC)(CC)c1ccccc1 | 50.9%
7 | Cc1c(N)nc([C@H](CC(N)=O)NC[C@H](N)C(N)=O)nc1C(=O)N[C@H](C(=O)N[C@H](C)[C@@H](O)[C@H](C)C(=O)N[C@H](C(=O)NCCc1nc(-c2nc(C(=O)NCCCCN=C(N)N)cs2)cs1)[C@@H](C)O)[C@@H](O[C@@H]1O[C@@H](CO)[C@@H](O)[C@H](O)[C@@H]1O[C@H]1O[C@H](CO)[C@@H](O)[C@H](OC(N)=O)[C@@H]1O)c1cnc[nH]1 | 82.1%
8 | C=Cc1c(C)c2cc3nc(cc4[nH]c(cc5nc(cc1[nH]2)C(C)=C5CCC(=O)OC)c(CCC(=O)O)c4C)[C@@]1(C)C3=CC=C(C(=O)OC)[C@H]1C(=O)OC | 0.912% [at 9.63 µM]
9 | CO[C@H]1O[C@@H]2O[C@@]3(C)CC[C@H]4[C@H](C)CC[C@@H]([C@H]1C)[C@@]24OO3 | -0.375% [at 57.5 µM]
10 | C[C@H]1[C@@H](OC(=O)CCC(=O)O)O[C@@H]2OC3(C)CC[C@H]4[C@H](C)CC[C@@H]1[C@@]24OO3 | -0.204%

assay: qHTS profiling for inhibitors of Plasmodium falciparum (HB3) proliferation (AID 743324); conditions: Plasmodium falciparum HB3 blood-stage proliferation; at 28.7 µM (top of the series) unless noted
Method in brief: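 SYBR Green fluorescence (485 ex/535 em) of lysed cultures, incubated overnight at room temperature in the dark, quantifies parasite DNA. Infected erythrocytes at 0.3% parasitemia and 2.5% hematocrit were exposed 72 h; values normalized to DMSO and 0.29 uM artemisinin controls.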

Row | SMILES | remaining proliferation (% of control), lower = more inhibition
11 | CCN(CC)CCOCCOC(=O)C(CC)(CC)c1ccccc1 | 65.7%
12 | Cc1c(N)nc([C@H](CC(N)=O)NC[C@H](N)C(N)=O)nc1C(=O)N[C@H](C(=O)N[C@H](C)[C@@H](O)[C@H](C)C(=O)N[C@H](C(=O)NCCc1nc(-c2nc(C(=O)NCCCCN=C(N)N)cs2)cs1)[C@@H](C)O)[C@@H](O[C@@H]1O[C@@H](CO)[C@@H](O)[C@H](O)[C@@H]1O[C@H]1O[C@H](CO)[C@@H](O)[C@H](OC(N)=O)[C@@H]1O)c1cnc[nH]1 | 67.1%
13 | C=Cc1c(C)c2cc3nc(cc4[nH]c(cc5nc(cc1[nH]2)C(C)=C5CCC(=O)OC)c(CCC(=O)O)c4C)[C@@]1(C)C3=CC=C(C(=O)OC)[C@H]1C(=O)OC | 0.279% [at 9.63 µM]
14 | CO[C@H]1O[C@@H]2O[C@@]3(C)CC[C@H]4[C@H](C)CC[C@@H]([C@H]1C)[C@@]24OO3 | 0.0422% [at 57.5 µM]
15 | C[C@H]1[C@@H](OC(=O)CCC(=O)O)O[C@@H]2OC3(C)CC[C@H]4[C@H](C)CC[C@@H]1[C@@]24OO3 | -0.191%

assay: qHTS assay to identify small molecule inhibitors of chordoma cells - UCH-1 (AID 1259355); conditions: UCH-1 chordoma viability, CellTiter-Glo, 48 h, combination, with auranofin plus four topoisomerase inhibitors; series mostly up to 46.1 µM; also: nearly all actives have a fitted effect of over 55% in size; also: potency is read from the fitted curve at half-maximal effect
Method in brief: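 A 48hr growth-inhibition format: each drug tested at 15 concentrations together with added auranofin, camptothecin, doxorubicin, rubitecan and topotecan, with cell viability quantified as CellTiter-Glo luminescence.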

Row | SMILES | Potency
16 | CSc1nc2cc(Oc3cccc(Cl)c3Cl)c(Cl)cc2[nH]1 | inactive
17 | C[C@H]1O[C@@H](O[C@H]2[C@@H](O)C[C@H](O[C@H]3[C@@H](O)C[C@H](O[C@H]4CC[C@@]5(C)[C@H](CC[C@@H]6[C@@H]5C[C@@H](O)[C@]5(C)[C@@H](C7=CC(=O)OC7)CC[C@]65O)C4)O[C@@H]3C)O[C@@H]2C)C[C@H](O)[C@@H]1O | 0.355 µM (active)
18 | O=C(CCCN1CCC(C(=O)c2ccc(F)cc2)CC1)c1ccc(F)cc1 | inactive
19 | NC(N)=O | inactive
20 | C/C(=C\C(=O)OCCCCCCCCC(=O)O)C[C@@H]1OC[C@H](C[C@@H]2O[C@H]2[C@@H](C)[C@H](C)O)[C@@H](O)[C@H]1O | inactive
21 | C=C1CC[C@H](O)CC1=C/C=C1\CCC[C@]2(C)[C@@H]([C@H](C)CCCC(C)(C)O)CC[C@@H]12 | inactive
22 | CCN(CC)CCC(=O)N1c2ccccc2Sc2ccc(C(F)(F)F)cc21 | inactive
23 | CCN(CC)CCOCCOC(=O)C(CC)(CC)c1ccccc1 | inactive
24 | Cc1c(N)nc([C@H](CC(N)=O)NC[C@H](N)C(N)=O)nc1C(=O)N[C@H](C(=O)N[C@H](C)[C@@H](O)[C@H](C)C(=O)N[C@H](C(=O)NCCc1nc(-c2nc(C(=O)NCCCCN=C(N)N)cs2)cs1)[C@@H](C)O)[C@@H](O[C@@H]1O[C@@H](CO)[C@@H](O)[C@H](O)[C@@H]1O[C@H]1O[C@H](CO)[C@@H](O)[C@H](OC(N)=O)[C@@H]1O)c1cnc[nH]1 | inactive
25 | C=Cc1c(C)c2cc3nc(cc4[nH]c(cc5nc(cc1[nH]2)C(C)=C5CCC(=O)OC)c(CCC(=O)O)c4C)[C@@]1(C)C3=CC=C(C(=O)OC)[C@H]1C(=O)OC | inactive
26 | C=C1[C@H](CO)[C@@H](O)C[C@@H]1n1cnc2c(=O)[nH]c(N)nc21 | inactive
27 | C=C(C)C1CC=C(C)CC1 (stereo not drawn) | inactive
28 | C=C[C@]1(C)C[C@@H](OC(=O)CSCCN(CC)CC)[C@]2(C)[C@H](C)CC[C@]3(CCC(=O)[C@H]32)[C@@H](C)[C@@H]1O | inactive
29 | CCN(CC)CCOc1ccc2nc(N(C)C)sc2c1 | inactive
30 | O=C(O)[C@H]1C(=CCO)O[C@H]2CC(=O)N12 | inactive
31 | CN[C@@H]1[C@H](O[C@H]2[C@H](O[C@H]3[C@H](O)[C@@H](O)[C@H](N=C(N)N)[C@@H](O)[C@@H]3N=C(N)N)O[C@@H](C)[C@]2(O)CO)O[C@@H](CO)[C@H](O)[C@H]1O | inactive
32 | CO[C@H]1O[C@@H]2O[C@@]3(C)CC[C@H]4[C@H](C)CC[C@@H]([C@H]1C)[C@@]24OO3 | inactive
33 | CC[C@H]1OC(=O)[C@H](C)[C@@H](O[C@H]2C[C@@](C)(OC)[C@@H](O)[C@H](C)O2)[C@H](C)[C@@H](O[C@@H]2O[C@H](C)C[C@H](N(C)C)[C@H]2O)[C@](C)(O)C[C@@H](C)CN(C)[C@H](C)[C@@H](O)[C@]1(C)O | inactive
34 | CN(C)CCCSc1ccccc1NC(=O)/C=C/c1ccccc1 | inactive

Row | SMILES | Potency
35 | C[Si](C)(C)O[Si](C)(C)C | inactive
36 | CC(C)=CCC/C(C)=C/CC/C(C)=C/CC/C(C)=C/CC1=C(C)C(=O)c2ccccc2C1=O | inactive
37 | OB(O)O | inactive
38 | CC(=O)[C@H]1CC[C@H]2[C@@H]3C=CC4=CC(=O)CC[C@@]4(C)[C@H]3CC[C@]12C | inactive
39 | C=C1C(CCl)(CCl)C2(Cl)C(Cl)C(Cl)C1(Cl)C2(Cl)Cl (stereo not drawn) | inactive
40 | O=C1/C(=C\c2cccs2)CCC/C1=C\c1cccs1 | inactive
41 | CCN(CC)CCC(=O)N1c2ccccc2Sc2ccc(Cl)cc21 | inactive
42 | COc1ccccc1N1CCN(CCCC(=O)c2ccc(F)cc2)CC1 | inactive
43 | CCCCCCCCCCCCCCCCOCCOCCOCCOCCOCCOCCOCCOCCOCCOCCOCCOCCOCCOCCOCCOCCOCCOCCOCCOCCO | 35.5 µM (active)
44 | CCCc1nc(C(C)(C)O)c(C(=O)OCc2oc(=O)oc2C)n1Cc1ccc(-c2ccccc2-c2nn[nH]n2)cc1 | inactive
45 | CS(=O)(=O)c1ccc([C@@H](O)[C@@H](COC(=O)CN)NC(=O)C(Cl)Cl)cc1 | inactive
46 | O=C(O)CCC(=O)c1ccc(-c2ccccc2)cc1 | inactive
47 | C#C[C@]1(O)CC[C@H]2[C@@H]3CCC4=C(CCC(=O)C4)[C@H]3CC[C@@]21C | inactive
48 | C[C@H]1[C@@H](OC(=O)CCC(=O)O)O[C@@H]2OC3(C)CC[C@H]4[C@H](C)CC[C@@H]1[C@@]24OO3 | inactive
49 | COc1ccc2nc(NC(=O)Nc3ccccc3)sc2c1 | inactive
50 | N[C@@H](Cc1cc(I)c(Oc2ccc(O)c(I)c2)c(I)c1)C(=O)O | inactive
51 | CC1=CC(=O)NS(=O)(=O)O1 | inactive
52 | CC(CN1c2ccccc2Sc2cccnc21)N(C)C (stereo not drawn) | inactive
53 | O=c1n(CC2CO2)c(=O)n(CC2CO2)c(=O)n1CC1CO1 (stereo not drawn) | inactive
